Results filed as inconclusive are left out. More than one record can exist for a structure, and the calls need not agree. Calls of active or inactive are those of the source. Unless noted, calls follow the shape of the dose curve; as a rule, active = well fitted cell-killing curve with a large enough effect in the repeat runs; inconclusive = weak or mixed curves; inactive = no such curve, though single readings can be large or run the other way.
Target: Peroxisome proliferator-activated receptor delta (Homo sapiens) (UniProt Q03181)
Sequence (Q03181 whole entry, looked up): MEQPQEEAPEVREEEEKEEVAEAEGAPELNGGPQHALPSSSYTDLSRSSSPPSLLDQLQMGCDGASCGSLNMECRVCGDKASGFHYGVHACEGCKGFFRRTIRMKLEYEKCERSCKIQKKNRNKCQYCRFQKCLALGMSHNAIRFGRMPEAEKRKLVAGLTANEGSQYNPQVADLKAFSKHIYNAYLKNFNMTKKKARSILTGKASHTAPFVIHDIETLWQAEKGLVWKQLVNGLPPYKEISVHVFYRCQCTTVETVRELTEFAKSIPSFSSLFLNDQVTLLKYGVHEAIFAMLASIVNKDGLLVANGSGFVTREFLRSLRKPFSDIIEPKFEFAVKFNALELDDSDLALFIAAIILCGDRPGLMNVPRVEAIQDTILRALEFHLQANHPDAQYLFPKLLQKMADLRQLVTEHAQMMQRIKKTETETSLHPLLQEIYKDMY
Assay: qHTS assay to identify small molecule agonists of the peroxisome proliferator-activated receptor delta (PPARd) signaling pathway (AID 743212; calls by dose curve;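 also: HEK293H cells with PPARd UAS beta-lactamase reporter GeneBLAzer system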; also: potency is read from the fitted curve at half-maximal effect)
Conditions: HEK293H PPARd-UAS-bla, beta-lactamase FRET ratio, 17 h; series mostly up to 62.6 µM; activation: at the top concentration
In short: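 GeneBLAzer UAS-bla HEK293H cells carrying a PPARδ construct were exposed to compounds at 37 °C. Beta-lactamase activity was read by FRET fluorescence after 2 h at room temperature with LiveBLAzer B/G substrate.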
% is scaled to controls: 0 for no effect and ±100 for the full control effect.

| Structure (SMILES) | activation | Potency |
| --- | --- | --- |
| COc1cc(/C=C/C(=O)O[C@H]2CC[C@]34C[C@]35CC[C@]3(C)[C@@H]([C@H](C)CCC=C(C)C)CC[C@@]3(C)[C@@H]5CC[C@H]4C2(C)C)ccc1O | 0.0195% (inactive) | – |
| CCCCCCCCCCCCCCCC(=O)OC[C@H](O)[C@H]1OC(=O)C(O)=C1O | – | 49 µM (active) |
| CCCC1O[C@@H]2C[C@H]3[C@@H]4CCC5=CC(=O)C=C[C@]5(C)[C@H]4[C@@H](O)C[C@]3(C)[C@]2(C(=O)CO)O1 (stereo partly drawn) | -0.115% (inactive) | – |
| CCCCCCCCCCC=O | -0.375% [at 81.1 µM] (inactive) | – |
| C=C(C)C(=O)OCC[N+](C)(C)C | -4.97% (inactive) | – |
| CCC(C)(C)C1CCCCC1OC(C)=O (stereo not drawn) | -0.884% (inactive) | – |
| Clc1ccc2nsnc2c1NC1=NCCN1 | 3.62% (inactive) | – |
| CC(=O)OCC(C)OC(C)=O (stereo not drawn) | 0.835% (inactive) | – |
| O=C1CCCCCN1SSN1CCCCCC1=O | -1.43% (inactive) | – |
| Cc1cccc(S(=O)(=O)O)c1C | 1.71% (inactive) | – |
| CSc1ccc(C(=O)c2[nH]c(=O)[nH]c2C)cc1 | 0.697% (inactive) | – |
| ON=C1CCCC1 | 0.652% [at 81.1 µM] (inactive) | – |
| Cc1ccc(O)c(C(C)(C)C)c1 | 6.23% (inactive) | – |
| O=C1c2ccccc2Cc2ccccc21 | 1.04% [at 81.1 µM] (inactive) | – |

Tested on: not listed separately
Assay: qHTS assay to identify small molecule antagonists of the peroxisome proliferator-activated receptor delta (PPARd) signaling pathway - cell viability counter screen (AID 743213); also: nearly all actives have a fitted effect of over 50% in size; also: potency is read from the fitted curve at half-maximal effect
Conditions: PPARd-bla HEK293H viability, CellTiter-Glo luminescence, 17 h; series mostly up to 62 µM; viability change, negative = cytotoxic: at the top concentration
In short: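 In this counter screen, HEK293H cells carrying a UAS-beta-lactamase reporter are co-treated with test compounds and 300 nM L165041 (final) for 17 h at 37 C; cell viability is quantified by CellTiter-Glo luminescence.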

| Structure (SMILES) | viability change, negative = cytotoxic | Potency |
| --- | --- | --- |
| COc1cc(/C=C/C(=O)O[C@H]2CC[C@]34C[C@]35CC[C@]3(C)[C@@H]([C@H](C)CCC=C(C)C)CC[C@@]3(C)[C@@H]5CC[C@H]4C2(C)C)ccc1O | -14.9% (inactive) | – |
| CCCCCCCCCCCCCCCC(=O)OC[C@H](O)[C@H]1OC(=O)C(O)=C1O | -6.87% (inactive) | – |
| Cc1c(C)c2c(c(C)c1O)CCC(C)(COc1ccc(CC3SC(=O)NC3=O)cc1)O2 (stereo not drawn) | 22.7% (inactive) | – |
| COC(=O)C1=C(C)NC(C)=C(C(=O)OCC(C)C)C1c1ccccc1[N+](=O)[O-] (stereo not drawn) | – | 21.9 µM (active) and inactive |
| O=[N+]([O-])c1ccccc1Nc1ccccc1 | -4.21% (inactive) | – |
| CN(C)c1ccc(SC#N)cc1 | -26.7% (inactive) | – |
| CCCC1O[C@@H]2C[C@H]3[C@@H]4CCC5=CC(=O)C=C[C@]5(C)[C@H]4[C@@H](O)C[C@]3(C)[C@]2(C(=O)CO)O1 (stereo partly drawn) | 0.687% (inactive) | – |
| CCc1cc(Cc2cc(CC)c(N)c(CC)c2)cc(CC)c1N | – | 54.9 µM (active) |
| CCCCCCCCCCC=O | -0.283% [at 80.4 µM] (inactive) | – |
| C1CCCC1 | -19.2% (inactive) | – |
| CC(C)CCCCCCCCCCCCCCC(=O)O | 9.04% (inactive) | – |
| Oc1ccc(Cl)cc1Sc1cc(Cl)ccc1O | – | 24.5 µM (active) |
| NC(=NCCCCCCN=C(N)/N=C(\N)Nc1ccc(Cl)cc1)/N=C(\N)Nc1ccc(Cl)cc1 | – | 19.8 µM (active) [middle of 4 runs] |
| C=C(C)C(=O)OCC[N+](C)(C)C | -15.5% (inactive) | – |
| CCCCCOC(=O)CCCC | 1.78% (inactive) | – |
| CCOC(=O)c1nc(C(Cl)(Cl)Cl)n(-c2ccc(Cl)cc2Cl)n1 | – | 49 µM (active) |
| CCC(C)(C)C1CCCCC1OC(C)=O (stereo not drawn) | – | 54.9 µM (active) |
| Clc1ccc2nsnc2c1NC1=NCCN1 | -1.27% (inactive) | – |
| O=C1CCCCCN1SSN1CCCCCC1=O | -14.8% (inactive) | – |
| Cc1cccc(S(=O)(=O)O)c1C | 4.88% (inactive) | – |
| CSc1ccc(C(=O)c2[nH]c(=O)[nH]c2C)cc1 | -0.33% (inactive) | – |
| CCN(C(=O)N(CC)c1ccccc1)c1ccccc1 | -30% (inactive) | – |
| On1ccccc1=S | – | 0.685 µM (active) |
| O=C1c2ccccc2Cc2ccccc21 | 17.1% [at 80.4 µM] (inactive) | – |
| O=C(OCC1CO1)C1CCCCC1C(=O)OCC1CO1 (stereo not drawn) | 0.992% (inactive) | – |

Target: Peroxisome proliferator-activated receptor delta (Homo sapiens) (UniProt Q03181)
Assay: qHTS assay to identify small molecule antagonists of the peroxisome proliferator-activated receptor delta (PPARd) signaling pathway (AID 743215; active = well fitted inhibition curve with a large enough effect in the signal ratio in the repeat runs, not every such curve was filed as active; the % refers to the signal ratio;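 also: cells stimulated with agonist L165041 at 300 nM final during compound exposure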)
Conditions: HEK293H PPARd-UAS-bla, beta-lactamase FRET ratio, antagonist, 17 h; series mostly up to 62 µM; ratio activity, negative = inhibition: at the top concentration
In short: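 With L165041 present at 300 nM final, compounds were incubated 17 h at 37 C on PPARd UAS-bla HEK293H cells. A FRET-based beta-lactamase substrate was then applied for 2 h at room temperature and fluorescence intensity recorded.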

| Structure (SMILES) | ratio activity, negative = inhibition | Potency |
| --- | --- | --- |
| COc1cc(/C=C/C(=O)O[C@H]2CC[C@]34C[C@]35CC[C@]3(C)[C@@H]([C@H](C)CCC=C(C)C)CC[C@@]3(C)[C@@H]5CC[C@H]4C2(C)C)ccc1O | 2.5% (inactive) | – |
| CCCCCCCCCCCCCCCC(=O)OC[C@H](O)[C@H]1OC(=O)C(O)=C1O | 5.65% (inactive) | – |
| Cc1c(C)c2c(c(C)c1O)CCC(C)(COc1ccc(CC3SC(=O)NC3=O)cc1)O2 (stereo not drawn) | -20.6% (inactive) | – |
| CCCC1O[C@@H]2C[C@H]3[C@@H]4CCC5=CC(=O)C=C[C@]5(C)[C@H]4[C@@H](O)C[C@]3(C)[C@]2(C(=O)CO)O1 (stereo partly drawn) | – | inactive |
| CCCCCCCCCCC=O | -2.14% [at 80.4 µM] (inactive) | – |
| CC(C)CCCCCCCCCCCCCCC(=O)O | 0.0232% (inactive) | – |
| Clc1ccc2nsnc2c1NC1=NCCN1 | -9.34% (inactive) | – |
| C[C@@H]1C[C@H]2[C@@H]3CCC4=CC(=O)C=C[C@]4(C)[C@@]3(Cl)[C@@H](O)C[C@]2(C)[C@@]1(OC(=O)c1ccco1)C(=O)CCl | 0.0253% (inactive) | – |
| CC(=O)OCC(C)OC(C)=O (stereo not drawn) | 12% (inactive) | – |
| Cc1cccc(S(=O)(=O)O)c1C | 16.5% (inactive) | – |
| CSc1ccc(C(=O)c2[nH]c(=O)[nH]c2C)cc1 | -0.774% (inactive) | – |
| ON=C1CCCC1 | 7.98% [at 80.4 µM] (inactive) | – |
| Cc1ccc(O)c(C(C)(C)C)c1 | -6.02% (inactive) | – |
| O=C1c2ccccc2Cc2ccccc21 | 7.02% [at 80.4 µM] (inactive) | – |

Target: Bile acid receptor (Homo sapiens) (UniProt Q96RI1)
Sequence (Q96RI1 whole entry, looked up): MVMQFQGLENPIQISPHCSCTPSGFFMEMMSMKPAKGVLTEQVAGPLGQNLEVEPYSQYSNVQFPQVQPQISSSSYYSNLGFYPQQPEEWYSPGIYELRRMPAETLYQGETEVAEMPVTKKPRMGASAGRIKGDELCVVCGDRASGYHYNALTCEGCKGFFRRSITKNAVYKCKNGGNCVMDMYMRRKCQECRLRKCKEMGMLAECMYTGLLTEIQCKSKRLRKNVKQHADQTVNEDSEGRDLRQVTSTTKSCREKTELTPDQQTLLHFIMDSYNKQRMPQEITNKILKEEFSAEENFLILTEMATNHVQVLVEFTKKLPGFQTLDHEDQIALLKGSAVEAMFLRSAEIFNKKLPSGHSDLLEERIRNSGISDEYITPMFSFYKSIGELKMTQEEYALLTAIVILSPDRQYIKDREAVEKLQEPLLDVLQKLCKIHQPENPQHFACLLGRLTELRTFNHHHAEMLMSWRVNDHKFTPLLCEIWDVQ
Assay: qHTS assay to identify small molecule antagonists of the farnesoid-X-receptor (FXR) signaling pathway (AID 743217; active = well fitted inhibition curve with a large enough effect in the signal ratio in the repeat runs, not every such curve was filed as active; the % refers to the signal ratio)
Conditions: HEK293T FXR-UAS-bla, beta-lactamase ratio, CDCA-stimulated, 16 h; series mostly up to 62.6 µM; activity change, negative = inhibition: at the top concentration
In short: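 In this cell-based antagonist screen, inhibition of CDCA-driven (50 uM final) UAS-beta-lactamase expression in HEK 293T cells was measured by FRET fluorescence following 16 h compound exposure at 37 °C.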

| Structure (SMILES) | activity change, negative = inhibition |
| --- | --- |
| COc1cc(/C=C/C(=O)O[C@H]2CC[C@]34C[C@]35CC[C@]3(C)[C@@H]([C@H](C)CCC=C(C)C)CC[C@@]3(C)[C@@H]5CC[C@H]4C2(C)C)ccc1O | 0.0281% (inactive) |
| Cc1c(C)c2c(c(C)c1O)CCC(C)(COc1ccc(CC3SC(=O)NC3=O)cc1)O2 (stereo not drawn) | -20.3% (inactive) |
| CN(C)c1ccc(SC#N)cc1 | -6.56% (inactive) |
| CCCC1O[C@@H]2C[C@H]3[C@@H]4CCC5=CC(=O)C=C[C@]5(C)[C@H]4[C@@H](O)C[C@]3(C)[C@]2(C(=O)CO)O1 (stereo partly drawn) | 12.9% (inactive) |
| CCCCCOC(=O)CCCC | -1.38% (inactive) |
| Clc1ccc2nsnc2c1NC1=NCCN1 | 9.5% (inactive) |
| CC(=O)OCC(C)OC(C)=O (stereo not drawn) | 5.23% (inactive) |
| O=C1CCCCCN1SSN1CCCCCC1=O | -11.7% (inactive) |
| ON=C1CCCC1 | 3.76% [at 81.1 µM] (inactive) |
| C[C@H]1[C@H]2CC[C@H]3[C@@H]4CC=C5C[C@@H](N(C)C)CC[C@]5(C)[C@H]4CC[C@]23CN1C | 0.848% (inactive) |
